Measured values: PubChem BioAssay (NCI)
The panel holds about 83,000 compounds, 20% with a hit somewhere; the sample as a whole holds those more often.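 How to read the values: 0–100, growth inhibition (40 = 60% inhibited); 0, no net growth; -100 to 0, cell death (-40 = 40% of starting cells died; -100 = all dead).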 The source made the active and inactive calls. Rule for the calls: active = growth percent below 10; inactive = the rest.

Experiments:
Test in all cases: NCI-60 one-dose screen, 48 h (100 = growth as untreated, 0 = no growth, -100 = all killed)
Conditions in all cases: 10 µM unless noted
[1] = tested on: SK-MEL-2 melanoma
[2] = tested on: EKVX NSCLC
[3] = tested on: SN12C renal
[4] = tested on: UO-31 renal
[5] = tested on: TK-10 renal
[6] = tested on: ACHN renal
[7] = tested on: CAKI-1 renal
[8] = tested on: A498 renal
[9] = tested on: CCRF-CEM leukemia
[10] = tested on: MOLT-4 leukemia
[11] = tested on: SR leukemia
[12] = tested on: RPMI-8226 leukemia
[13] = tested on: OVCAR-8 ovarian
[14] = tested on: OVCAR-5 ovarian
[15] = tested on: OVCAR-4 ovarian
[16] = tested on: SK-OV-3 ovarian
[17] = tested on: IGROV1 ovarian
[18] = tested on: OVCAR-3 ovarian
[19] = tested on: HS 578T breast
[20] = tested on: NCI/ADR-RES ovarian

Measured: growth

CCCCNC(=S)Nc1ccc(OCc2nc3ccccc3[nH]2)cc1
inactive: [1] 69.1% | [2] 62.3% | [3] 64.5% | [4] 41.1% | [5] 98.8% | [6] 45.5% | [7] 40% | [8] 96.5% | [9] 34.2% | [10] 35.2% | [11] 53.7% | [12] 58.8% | [13] 59.3% | [14] 86% | [15] 57.2% | [16] 113% | [17] 78.6% | [18] 60.3% | [19] 92.3% | [20] 65.9%

CC(=O)c1c(N)c(C#N)cn1-c1ccc(Cl)cc1Cl
inactive: [1] 90.4% | [2] 93.8% | [3] 100% | [4] 68.4% | [5] 160% | [6] 102% | [7] 97.1% | [8] 112% | [9] 99.3% | [10] 102% | [11] 90.8% | [12] 105% | [13] 98.2% | [14] 100% | [15] 106% | [16] 89.1% | [17] 96.5% | [18] 120% | [19] 110% | [20] 108%

Cn1cc(-c2cc3nc(-c4cn(C)c5ncccc45)cc(N)n3n2)c2ccccc21
inactive: [1] 15.2% | [2] 43.7% | [5] 80.3% | [13] 10.2% | [14] 48.9% | [16] 42.8% | [20] 31.2%
active: [3] -38.2% | [4] 8.84% | [6] -73.3% | [7] -23.2% | [8] -2.42% | [9] 0.438% | [10] -21.3% | [11] -28.8% | [12] -19.1% | [15] 3.01% | [17] 0.888% | [18] 6.85% | [19] -13%

O=C1CC(Sc2n[nH]c(-c3ccncc3)n2)C(=O)N1c1ccc(Br)cc1 (stereo not given)
inactive: [1] 116% | [2] 106% | [3] 93.6% | [4] 88.7% | [5] 101% | [6] 109% | [7] 99.9% | [8] 111% | [9] 88.9% | [10] 115% | [11] 97.4% | [12] 94.1% | [13] 105% | [14] 105% | [15] 110% | [16] 108% | [17] 112% | [18] 114% | [19] 111% | [20] 111%

COc1c(F)ccc(C(=O)Nc2ccc3nc(NC(=O)C4CCCN(S(=O)(=O)c5cccc(Cl)c5)C4)sc3c2)c1F (stereo not given)
inactive: [1] 88.5% | [2] 92.8% | [3] 84.3% | [4] 75.2% | [5] 118% | [6] 82.4% | [7] 74.4% | [8] 113% | [9] 85.3% | [10] 42.8% | [11] 44.5% | [12] 42.8% | [13] 98.8% | [14] 102% | [15] 83.1% | [16] 105% | [17] 81.6% | [18] 105% | [19] 62.6% | [20] 80.5%

CC1[C@H]2[C@H](C[C@H]3[C@@H]4CC=C5c6sc(Nc7ccccc7F)nc6CC[C@]5(C)[C@H]4CC[C@@]32C)O[C@]12CC[C@@H](C)CO2 (stereo not given in full)
inactive: [8] 17.5%
active: [1] -83% | [2] -52.5% | [3] -69.4% | [4] -93.1% | [5] -60.2% | [6] -75.4% | [7] -82.2% | [9] -21.5% | [10] -16.2% | [11] 4.49% | [12] -16.2% | [13] -83.4% | [14] -67.1% | [15] -42.9% | [16] -19.5% | [17] -37.6% | [18] -74.3% | [19] -16.1% | [20] -33.9%

CC1(C)CC[C@]2(C(=O)O)CC[C@]3(C)C(=CCC4[C@@]5(C)C[C@@H](O)[C@@H]6OC(c7cccc(Br)c7)OC[C@@]6(C)C5CC[C@]43C)C2C1 (stereo not given in full)
inactive: [1] 65.8% | [2] 27.8% | [3] 46.3% | [4] 30.3% | [5] 35.4% | [6] 19.4% | [7] 39.4% | [8] 69.5% | [9] 27.5% | [10] 13.2% | [11] 30.6% | [12] 18.9% | [13] 40% | [14] 67.5% | [15] 52.4% | [16] 101% | [17] 66.7% | [18] 34.9% | [19] 65.3% | [20] 40.6%

COc1cc(C2CC(c3cc(OC)c(OC)c(OC)c3)=NN2C(C)=O)ccc1OCc1ccccc1 (stereo not given)
inactive: [1] 21.3% | [2] 32.6% | [3] 41.1% | [5] 32.1% | [6] 28.2% | [7] 29% | [8] 55.1% | [9] 40.2% | [11] 32.1% | [12] 24.2% | [13] 46.7% | [14] 59.8% | [15] 22.3% | [16] 71.3% | [17] 42.9% | [18] 41% | [19] 41% | [20] 38.4%
active: [4] 8.63% | [10] 8.79%

Cc1ccc(C2CC(c3ccc(S(=O)(=O)NCCNc4nc(Nc5ccc(F)cc5)nc(N(C)C)n4)cc3)=Nc3c(N)nc(N)nc3N2)cc1 (stereo not given)
active: [10] 4.77% | [11] -6.57% | [12] 6.3%
inactive: [1] 76.9% | [2] 62.7% | [3] 74.2% | [4] 67.4% | [5] 96.5% | [6] 61% | [7] 76.9% | [8] 89.2% | [9] 18.4% | [13] 52% | [14] 92.6% | [15] 53.2% | [16] 101% | [17] 69.8% | [18] 67.5% | [19] 65.2% | [20] 88.9%

COc1ccc(/C=N/NC(=O)Cn2nc(Cc3ccc(OC)cc3)c3onc(C)c3c2=O)cc1
inactive: [1] 78.9% | [2] 61.5% | [3] 27.5% | [4] 44.6% | [5] 79.4% | [6] 12.8% | [8] 48.1% | [9] 75.5% | [10] 78.7% | [11] 53.4% | [12] 53.7% | [13] 45% | [14] 52.2% | [16] 25.9% | [17] 77.6% | [18] 50.8% | [19] 36.3% | [20] 40.6%
active: [7] -27.2% | [15] -9.28%

COc1ccc(/C=C/c2n(Cc3ccc4ccccc4c3)c3ccccc3[n+]2Cc2ccc3ccccc3c2)cc1
active: [1] -93.7% | [2] -82.7% | [3] -88.8% | [4] -93% | [5] -93.7% | [6] -100% | [7] -100% | [8] -79.8% | [9] -24.2% | [10] -2.71% | [11] -34.9% | [12] -48.5% | [13] -75.2% | [14] -98.4% | [15] -65% | [16] -95.7% | [17] -76.2% | [18] -82.8% | [19] -59.3% | [20] -53.4%

Cc1cccc(-c2nc(Nc3ccc(C)c(S(N)(=O)=O)c3)c3ccccc3n2)c1
inactive: [1] 52.2% | [2] 22.7% | [3] 29.8% | [4] 25.2% | [5] 60.1% | [6] 15.3% | [7] 24% | [8] 52.8% | [9] 17.7% | [10] 16.8% | [12] 12.9% | [13] 32.8% | [14] 47.6% | [15] 44.7% | [16] 103% | [17] 42.9% | [18] 39.3% | [19] 53.4% | [20] 18.7%
active: [11] 9.02%

CC1(C)CC[C@]2(C(=O)O)CC[C@]3(C)C(=CCC4[C@@]5(C)C[C@@H](O)[C@@H]6OC(c7ccc(F)cc7)OC[C@@]6(C)C5CC[C@]43C)C2C1 (stereo not given in full)
inactive: [1] 18.1% | [2] 20.5% | [3] 31.8% | [4] 25.6% | [5] 26.9% | [6] 13.3% | [7] 33.6% | [8] 46.8% | [9] 14.6% | [13] 29.3% | [14] 63.4% | [15] 44% | [16] 85.7% | [17] 43.4% | [18] 24% | [19] 48.1% | [20] 30.2%
active: [10] 8.69% | [11] 7.73% | [12] 9.02%

CN(C)c1nc(NCCNS(=O)(=O)c2ccc(C3=Nc4c(N)nc(N)nc4NC(c4ccc(Cl)cc4)C3)cc2)nc(Nc2ccc(F)cc2)n1 (stereo not given)
active: [1] -2.74% | [10] 7.27% | [11] 0.305% | [12] -2.32%
inactive: [2] 43.3% | [3] 47.1% | [4] 81.1% | [5] 79.6% | [6] 73.8% | [7] 72.4% | [8] 76.5% | [9] 14% | [13] 46.2% | [14] 72.6% | [15] 45.6% | [16] 90.3% | [17] 51.5% | [18] 51.9% | [19] 56.3% | [20] 94.4%

CCN1C(=O)N(CC)C2NNC(Sc3c(C(=O)O)c4ccccc4n(C4CCCC4)c3=O)=NC21 (stereo not given)
active: [13] 4.93% | [18] -32.5% | [19] 7.18%
inactive: [1] 27% | [2] 45.7% | [3] 34.3% | [4] 46.8% | [5] 80.1% | [6] 25.7% | [7] 27.5% | [8] 102% | [9] 24.8% | [10] 24.1% | [11] 22.4% | [12] 24.8% | [14] 38.4% | [15] 61.8% | [16] 32.8% | [17] 29.6% | [20] 25.1%
